Compound activity deposited in PubChem BioAssay by National Center for Advancing Translational Sciences (NCATS).
An excerpt weighted towards active compounds, which were near 10% of everything screened.
SW480 rereplic = inducers of DNA re-replication in SW480 colon cancer cells; SW480 DNA re-replication, Hoechst DNA content imaging, 48 h; Potency, µM (top dose mostly 46.1 µM), for inactives: at the top dose re-replication activation, most hits filed as activators; 340,000 compounds, 1.8% hits; note: % of control where 0% means no effect; nearly all actives have a fitted effect of over 55% in size
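First, 250 cells per well were seeded. Next, compound or vehicle (23 nL) was pinned in, plates sat 48 hr at 37 C. Finally Hoechst was added for 40 min before fluorescence scanning.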
Gal4-VP16 FLuc = counter-screen for ROR gamma inhibitors: Gal4-VP16 reporter | Drosophila S2 Gal4-VP16 UAS-luciferase, luminescence, 20 h | Potency, µM (top dose mostly 53.6 µM), for inactives: top-dose activity, negative = inhibition, most hits filed as inhibitors | 310,000 compounds, 3.5% hits;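 note: Gal4-VP16 expression switched on by copper sulfate through the metallothionein promoter; % is set by controls: 0 for no effect and ±100 for the full control effect; nearly all actives have a fitted effect of over 50% in size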
KB-3-1 tox = kills parental KB-3-1 adenocarcinoma cells; KB-3-1 viability, CellTiter-Glo ATP luminescence, 72 h; Potency, µM (highest dose often 46.1 µM), most hits filed as cytotoxic; 400,000 compounds, 1.4% hits; note: % is set by controls: 0 for no effect and ±100 for the full control effect; nearly all actives have a fitted effect of over 60% in size
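Luminescent ATP read-out (CellTiter-Glo) measures survival of drug-naive KB-3-1 cells after 72 h compound exposure at 37 °C. Titration series was screened from lowest to highest concentration, with DMSO vehicle plates as background controls.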
KB-V1 MDR tox = KB-V1 MDR subline cytotoxicity; KB-V1 MDR cells viability, CellTiter-Glo, 72 h; Potency, µM (series often up to 46.1 µM), most hits filed as cytotoxic; 400,000 compounds, 3.4% hits; note: % is set by controls: 0 for no effect and ±100 for the full control effect; nearly all actives have a fitted effect of over 60% in size
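Cytotoxicity via CellTiter-Glo luminescence after 72 h compound exposure at 37 degrees C. Cells: drug-selected KB-V1 line, DMEM phenol-red free plus 10% FBS. Compounds tested at multiple concentrations; normalized data fitted to concentration-effect curves.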
MCF10A rerep = DNA re-replication induction in MCF 10a cells; 350,000 compounds, 2.9% hits; MCF 10A DNA re-replication, Hoechst nuclear intensity, 48 h; Potency, µM (doses to about 46.1 µM), without a hit: at the highest dose activity, positive = re-replication, usual class: activators; AID 624296; note: % of control where 0% means no effect; nearly all actives have a fitted effect of over 50% in size
RORgamma inh = inhibitors of mouse ROR gamma transcriptional activity; P51450; Drosophila S2 Gal4-RORgamma UAS-luciferase reporter, 20 h; Potency, µM (highest dose often 53.6 µM), for inactives: at the top dose activity change, negative = inhibition, actives largely listed as inhibitors; 310,000 compounds, 5.4% hits; note: % is set by controls: 0 for no effect and ±100 for the full control effect; nearly all actives have a fitted effect of over 60% in size
Target sequence (P51450 whole entry, looked up, the tested form may be a part): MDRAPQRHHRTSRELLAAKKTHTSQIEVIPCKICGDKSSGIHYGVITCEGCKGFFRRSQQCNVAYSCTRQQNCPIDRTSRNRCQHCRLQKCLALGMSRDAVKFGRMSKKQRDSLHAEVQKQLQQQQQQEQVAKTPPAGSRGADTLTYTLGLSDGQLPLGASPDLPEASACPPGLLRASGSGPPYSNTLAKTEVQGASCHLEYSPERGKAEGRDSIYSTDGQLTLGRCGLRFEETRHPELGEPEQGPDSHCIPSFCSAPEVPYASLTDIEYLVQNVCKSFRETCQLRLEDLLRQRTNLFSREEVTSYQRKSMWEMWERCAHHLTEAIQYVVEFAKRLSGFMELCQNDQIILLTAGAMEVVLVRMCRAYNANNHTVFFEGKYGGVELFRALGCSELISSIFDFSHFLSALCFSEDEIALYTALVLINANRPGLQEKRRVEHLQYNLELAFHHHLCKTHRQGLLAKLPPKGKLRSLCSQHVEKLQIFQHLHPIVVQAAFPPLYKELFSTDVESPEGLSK
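Luciferase reporter read in Schneider cells carrying Gal4-RORγ (mouse) and UAS-Photinus luciferase; cells given compound 1 h before 700 uM copper sulfate induction, then incubated 20 h at ambient temperature.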
An asterisk follows results filed as active; i = inactive; u = inconclusive; x = no result shown; [ ] = remark or other dose. Calls come from the whole dose curve; as a rule, active = well fitted curve in the direction sought with a large enough effect; inconclusive = small, poorly fitted or top-dose-only effect, or another doubt; inactive = no such curve, though single readings can be large; an effect the other way counts as inactive or inconclusive. Potency is the fitted concentration of half-maximal effect.

SMILES	SW480 rereplic	Gal4-VP16 FLuc	KB-3-1 tox	KB-V1 MDR tox	MCF10A rerep	RORgamma inh
COc1ccc(C2=NN(C(=O)CSc3nc4ccccc4s3)C(c3ccc(OC)cc3)C2)cc1 (stereo not given)	4%	7.1µM*	i	u	9%	u
Nc1nc(Sc2c([N+](=O)[O-])cc(C(F)(F)F)cc2[N+](=O)[O-])n[nH]1	u	16µM*	i	i	u	10µM*
O=[N+]([O-])c1ccc(-c2nn(-c3ccccc3)cc2/C=N/n2c(-c3cccs3)n[nH]c2=S)cc1	1%	4%	i	i	8%	-15%
COc1ccc(CNC(=O)C/C(C)=N/NC(=O)c2cc(OC)cc(OC)c2)cc1	x	-7%	x	x	x	-12%
CCOc1ccc(C(=O)Nc2ccc3nc(N(CC)CC)cc(C)c3c2)cc1	x	x	i	i	x	x
O=S(=O)(O)c1cc(Cl)cc(N=Nc2ccc(O)cc2O)c1O	-3%	x	i	i	-15%	x
CCc1cccc(NC(=O)c2ccc(Cn3nc(C)cc3C)o2)c1	-81%	u	i	15µM*	7%	u
O=C(Nc1cccc(Br)c1)Nc1nc2c(s1)CCCCCC2	x	x	i	u	x	x
Cc1ccccc1-n1c(C)nnc1SCC(=O)N1CCc2ccccc2C1	0%	2%	i	6.5µM*	u	-2%
COc1ccc(Cl)cc1NC(=O)c1cc(C)nc2c1c(C)nn2-c1ccccc1	x	x	i	i	x	x
COC(=O)C/C=C/[C@@H](C)[C@H](NC(=O)OCC(Cl)(Cl)Cl)c1cccc(OC)c1	x	-1%	x	x	x	12%
CCOC(=O)c1sc(NC(=O)c2ccc(S(=O)(=O)N(C)C)cc2)nc1C	-1%	-28%	i	i	6%	0.25µM*
COc1ccc(CCNC2CC(=O)N(CCc3ccc(OC)c(OC)c3)C2=O)cc1OC (stereo not given)	-5%	0%	i	18µM*	-2%	u
Cc1ccc(S(=O)(=O)N2C[C@H]3C(=O)C[C@@H](c4cccs4)N(S(=O)(=O)c4ccc(C)cc4)[C@H]3C[C@H]2c2ccccc2)cc1	x	x	i	i	x	x
Cc1cc(C)c2nc(NNC(=O)c3ccc(S(=O)(=O)N4CCc5ccccc5C4)cc3)sc2c1	12µM*	3.2µM*	u	i	u	1.6µM*
COc1ccc(C2CC(=O)c3cc(-c4nc(-c5ccc(Cl)cc5)cs4)c(=O)[nH]c3C2)cc1 (stereo not given)	x	x	i	i	x	x
O=C(Nc1ccc(S(=O)(=O)N2CCOCC2)cc1)c1ccc(S(=O)(=O)N2CCOCC2)cc1	-19%	-8%	i	i	-1%	10%
O=C(Cc1ccc(NC(=O)N2CCSc3ncccc32)cc1)NCc1ccccc1	x	x	i	i	x	x
C=CCSc1nc(N)c(C#N)c(-c2ccc(C)cc2)c1C#N	1%	-1%	i	i	18%	5%
CN1/C(=C\C(=O)CSc2nnc(NCc3ccccc3)s2)C(C)(C)c2ccccc21	10%	u	i	u	18µM*	u
COC(=O)c1ccc2c(c1)C(NC(C)=O)CCc1cc(OC)c(OC)c(OC)c1-2 (stereo not given)	0.092µM*	x	0.15µM*	0.82µM*	0.12µM*	x
CCCN1CNC(=S)N(c2ccccc2OCC)C1	-23%	u	i	i	0%	10µM*
COc1ccc(N(C(=O)Cc2cccs2)C(C(=O)NC2CCCC2)c2ccncc2)cc1 (stereo not given)	-2%	3%	i	u	-1%	2%
O=C(NCc1ccc(F)cc1)C1CCN(S(=O)(=O)c2ccc3c(c2)CCCN3C(=O)C2CCC2)CC1	x	x	u	i	x	x
O=C(C(=Cc1ccccc1)CN1CCCCC1)c1ccccc1	2.9µM*	x	5.2µM*	u	0.65µM*	x
SMILES	SW480 rereplic	Gal4-VP16 FLuc	KB-3-1 tox	KB-V1 MDR tox	MCF10A rerep	RORgamma inh
CC(C)C[C@H](NC(=O)c1nc[nH]c1C(=O)N1CCN(c2ccccc2)CC1)C(=O)OC(C)(C)C	14%	u	i	i	-16%	13µM*
O=C(CSc1nnc(Cc2cccs2)n1Cc1ccco1)Nc1cccc(Cl)c1	-2%	11µM*	i	u	6.5µM*	u
Cc1ccc(-n2c(N)c(C(=O)Nc3c(C)n(C)n(-c4ccccc4)c3=O)c3nc4ccccc4nc32)cc1	1%	-30%	u	23µM*	1%	-20%
COc1ccc(CCn2c(=N)c(C(=O)NCCN3CCOCC3)cc3c(=O)n4cccc(C)c4nc32)cc1OC	16µM*	-1%	i	i	u	-13%
N#C/C(=N\Nc1c(Cl)cccc1Cl)C(=O)NN	-3%	20%	15µM*	8.2µM*	-14%	37%
Clc1ccc(CNc2ccc(CNc3ncn[nH]3)cc2)c(Cl)c1	u	13µM*	i	i	u	u
COc1cc(Cl)c(NS(=O)(=O)c2ccc(-c3ccc(=O)[nH]n3)o2)c(OC)c1	3%	4%	i	u	-3%	-10%
COc1cccc(-c2nc3c(C#N)c[nH]n3c2NC2CCCCC2)c1	x	x	i	i	x	x
O=C(/C=C/Sc1ccccc1)c1ccccc1	21µM*	u	i	i	5.2µM*	u
Cc1c(C(=O)N(Cc2ccccc2)C2CCS(=O)(=O)C2)oc2ccccc12 (stereo not given)	2%	-4%	i	i	3%	-29%
COC(=O)c1sccc1-c1ccc(C(=O)Nc2ccccc2)o1	-3%	-1%	u	13µM*	13%	u
COc1ccc(CN(C(=O)c2ccc3c(c2)OCCO3)C(C(=O)NC2CCCCC2)c2ccc3ncccc3c2)cc1 (stereo not given)	6%	-14%	i	i	13µM*	u
Cc1cccc(CC2S/C(=N/c3ccccn3)NC2=O)c1 (stereo not given)	-3%	u	i	i	u	1.3µM*
Cc1cc(Nc2cccc(Cl)c2)nc(NCc2ccccc2)n1	u	16µM*	u	i	u	u
O=C(NCc1cc([N+](=O)[O-])ccc1O)c1cccnc1Sc1ccc(Cl)cc1	-1%	-11%	x	x	u	-2%
O=C(COCc1cc(-c2ccco2)on1)Nc1cccc(O)c1	x	x	i	u	x	x
COc1ccc(-c2[nH]ncc2Oc2ccccc2OC)c(O)c1	2%	u	i	u	20%	11µM*
O=C(CSc1cccc2cccc(Cl)c12)NC1=NCCS1	u	11µM*	i	i	0%	10µM*
